Hits are enriched below; roughly 6.6% of the tested compounds scored in any of these assays.
Beta apoptosis – blocks beta cell apoptosis; INS-1E cytokine-induced death, ATP luminescence, 48 h; percent of positive-control rescue, neutral wells zero; protection from apoptosis, % (test concentration not listed); 300,000 tested, 0.8% active; AID 435005;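 active = Every replicate reaches about 75%, or at least half do and their mean reaches it too, limit read from the data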;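 note: higher means more ATP so stronger rescue from cytokine killing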
GRIN3A LBD mod – NR3A (human) ligand-binding domain modulation; 340,000 tested, 2.5% active; Tm shift relative to glycine control, % at 25 µM; AID 1259313; NR3A LBD differential scanning fluorimetry, Tm shift; 0% = protein alone, 100% = glycine-bound protein;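 active = melting temperature shift of at least 10% of the positive control shift, at one fixed dose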
CSC inhib – cancer stem cell inhibition. cancer stem cell-like cells viability, luminescence. inhibition, % at 7.5 µM. 300,000 tested, 1.1% active. AID 2717; in the data active = inhibition above about 75%; tested in HMLE shEcad cells
Mdm2 MdmX PPI – inhibitors of human Mdm2/MdmX interaction. SaOS-2 split-luciferase Mdm2/MdmX complementation, luminescence. inhibition, % at 8 µM. 330,000 tested, 3% active;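 active = inhibition of at least 50% at 8 µM in the primary screen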
Gli-Sufu antag – blocks Gli-Sufu signaling in a luciferase reporter; 340,000 tested, 0.74% active; Sufu-KO-LIGHT fibroblasts, Gli luciferase reporter luminescence; inhibition, % at 5 µM;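 active = inhibition above about 55%, limit read from the data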
MPTP block – blocks calcium-induced mitochondrial swelling; isolated mouse mitochondria, Ca2+ swelling absorbance, 30 min; 360,000 tested, 1.4% active; inhibition, % at 10 µM; AID 602449;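 active = inhibition of 50% or more, scaled per plate between neutral and stimulator controls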
Hits are given with their value.

Screening CCOCCCN(C)C1CCN(S(=O)(=O)c2csc(C(N)=O)c2)CC1 returned Beta apoptosis inactive, GRIN3A LBD mod inactive, CSC inhib inactive, Mdm2 MdmX PPI inactive, Gli-Sufu antag inactive and MPTP block inactive.
Screening COc1ccc(C2/C=C\CN(C(=O)c3ccccc3)[C@H](Cc3ccccc3)C(=O)N2Cc2ccc(F)cc2)cc1 (stereo partly specified) returned Beta apoptosis 94, GRIN3A LBD mod inactive, CSC inhib inactive, Mdm2 MdmX PPI inactive, Gli-Sufu antag inactive and MPTP block inactive.
Screening Cc1cccc(C2=NN(c3ccc(Br)cc3)[C@@H](C(=O)N3CCOC3=O)[C@@H]2C)c1 returned GRIN3A LBD mod 11.9, Mdm2 MdmX PPI inactive, Gli-Sufu antag inactive and MPTP block inactive.
For NNc1nc(NCc2ccccc2)nc(N2CCOCC2)n1 the results were Beta apoptosis inactive, GRIN3A LBD mod 14, CSC inhib inactive, Mdm2 MdmX PPI inactive, Gli-Sufu antag inactive and MPTP block inactive.
For Cc1ccc(S(=O)(=O)Nc2ccc(S(=O)(=O)NCC3CCCO3)cc2)cc1 (stereo unspecified) the results were Beta apoptosis inactive, GRIN3A LBD mod inactive, CSC inhib inactive, Mdm2 MdmX PPI inactive, Gli-Sufu antag inactive and MPTP block inactive.
For COc1cc(/C=N/NC(=O)CCN2CCN(C)CC2)cc2c1OCO2 the results were Beta apoptosis inactive, GRIN3A LBD mod 11, CSC inhib inactive, Mdm2 MdmX PPI inactive, Gli-Sufu antag inactive and MPTP block inactive.
For COc1cc(OC)cc(C(=O)OC(C)C(=O)NC2CCCc3ccccc32)c1 (stereo unspecified) the results were GRIN3A LBD mod inactive, Mdm2 MdmX PPI inactive, Gli-Sufu antag inactive and MPTP block inactive.
Screening CCn1ncc(CN2CCC(n3nccc3NC(=O)c3ccccc3Cl)CC2)c1C returned MPTP block inactive.
For Fc1ccc(Nc2ccnc(Nc3ccc(F)cc3)n2)cc1 the results were Beta apoptosis inactive, GRIN3A LBD mod 55, CSC inhib inactive, Mdm2 MdmX PPI inactive, Gli-Sufu antag inactive and MPTP block inactive.
For CCN(CC(=O)NCc1ccc(F)cc1)C(=O)COc1ccc2ccccc2c1 the results were Beta apoptosis inactive, GRIN3A LBD mod 10, CSC inhib inactive, Mdm2 MdmX PPI inactive, Gli-Sufu antag inactive and MPTP block inactive.
Nc1c(N=Nc2ccccc2F)c(=O)[nH]n1-c1ccccc1 was read as Beta apoptosis inactive, GRIN3A LBD mod 12, CSC inhib inactive, Mdm2 MdmX PPI inactive, Gli-Sufu antag inactive and MPTP block inactive.
Screening Cc1cc(N2CCN(C)CC2)nc2ccc(NC(=S)N3CCN(c4ccc(Cl)cc4)CC3)cc12 returned Beta apoptosis inactive, GRIN3A LBD mod inactive, CSC inhib 109, Mdm2 MdmX PPI inactive, Gli-Sufu antag inactive and MPTP block inactive.
Screening C[C@H]1CN([C@@H](C)CO)C(=O)CCCn2cc(nn2)CO[C@@H]1CN(C)C(=O)Nc1cccc(Oc2ccccn2)c1 returned MPTP block inactive.
For N#C/C(=C\c1c(F)cccc1Cl)c1nn(-c2ccccc2)c(-n2cccc2)c1C#N the results were Beta apoptosis inactive, GRIN3A LBD mod inactive, CSC inhib 94.5, Mdm2 MdmX PPI inactive, Gli-Sufu antag inactive and MPTP block inactive.
O=C(COC(=O)c1nc(Cl)ccc1Cl)NC1CCCCC1 was read as Beta apoptosis inactive, GRIN3A LBD mod inactive, CSC inhib inactive, Mdm2 MdmX PPI inactive, Gli-Sufu antag inactive and MPTP block inactive.
For CCCNC(=O)c1oc2ccc3c(c2c1C)C(=O)CC(C)(C)O3 the results were Beta apoptosis inactive, GRIN3A LBD mod 633.1, CSC inhib inactive, Mdm2 MdmX PPI inactive, Gli-Sufu antag inactive and MPTP block inactive.
CCCc1ccc(-c2cc(NC(=O)CSc3n[nH]c(N)n3)n(-c3ccccc3)n2)cc1 was read as Beta apoptosis inactive, GRIN3A LBD mod 18, CSC inhib 91, Mdm2 MdmX PPI inactive, Gli-Sufu antag inactive and MPTP block inactive.
Screening CCOC(=O)c1cc(CN2CCOCC2)oc1-c1ccccc1 returned Beta apoptosis inactive, GRIN3A LBD mod 10, CSC inhib inactive, Mdm2 MdmX PPI inactive, Gli-Sufu antag inactive and MPTP block inactive.
Screening COc1cc2c(cc1OC)/C(=C/C(=O)N1CCOCC1)NC(C)(C)C2 returned Beta apoptosis inactive, GRIN3A LBD mod 11, CSC inhib inactive, Mdm2 MdmX PPI inactive and Gli-Sufu antag inactive.
`CCC(CO)Oc1cc(NCc2ccc(C)c(C)c2)c2ncn(C(C)C)c2c1` (stereo unspecified) gave Beta apoptosis 101, GRIN3A LBD mod inactive, Mdm2 MdmX PPI inactive, Gli-Sufu antag inactive and MPTP block inactive.
Nc1cccc(N2C(=O)c3cccc4c(N)ccc(c34)C2=O)c1 was read as Beta apoptosis inactive, GRIN3A LBD mod 10.3, CSC inhib inactive, Mdm2 MdmX PPI inactive, Gli-Sufu antag inactive and MPTP block inactive.
For CN(C)CCCOc1ccc(C(C)(C)c2ccccc2)cc1 the results were GRIN3A LBD mod inactive, CSC inhib inactive, Mdm2 MdmX PPI inactive, Gli-Sufu antag inactive and MPTP block inactive.
Screening O=C1/C(=C\c2cccc([N+](=O)[O-])c2O)SC(=S)N1Cc1ccccc1 returned Beta apoptosis inactive, GRIN3A LBD mod inactive, CSC inhib inactive, Gli-Sufu antag inactive and MPTP block inactive.
CCCCCCC1C(C#N)=C(N)OC2=C1C(=O)CC(C)(C)C2 (stereo unspecified) was read as Beta apoptosis inactive, GRIN3A LBD mod 43.7, CSC inhib inactive, Mdm2 MdmX PPI inactive, Gli-Sufu antag inactive and MPTP block inactive.
Screening Cc1ccc(NS(=O)(=O)c2cc(C(=O)Nc3cccnc3)ccc2C)cc1 returned Beta apoptosis inactive, GRIN3A LBD mod inactive, CSC inhib inactive, Mdm2 MdmX PPI inactive, Gli-Sufu antag inactive and MPTP block inactive.
For CC1CN(CC(O)COC(c2ccc(Cl)cc2)c2ccc(Cl)cc2)CC(C)O1 (stereo unspecified) the results were Beta apoptosis 106, GRIN3A LBD mod inactive, CSC inhib inactive, Mdm2 MdmX PPI inactive, Gli-Sufu antag inactive and MPTP block inactive.
CC(C)(C)c1ccc(O)c(O)c1 was read as Beta apoptosis inactive, GRIN3A LBD mod inactive, CSC inhib 86.3, Mdm2 MdmX PPI inactive, Gli-Sufu antag inactive and MPTP block inactive.
Cc1ccc(OCCNC(=O)CNC(=O)c2ccccc2Cl)cc1 was read as Beta apoptosis inactive, GRIN3A LBD mod inactive, Mdm2 MdmX PPI inactive, Gli-Sufu antag inactive and MPTP block inactive.
Screening CCn1c(SCC(=O)Nc2ccc(OC)cc2)nc2nc3c(cc2c1=O)CCCC3 returned Beta apoptosis 145.6, GRIN3A LBD mod inactive, CSC inhib inactive, Mdm2 MdmX PPI inactive, Gli-Sufu antag inactive and MPTP block inactive.
`COc1ccc(NC(=O)CC2C(=O)N(C)C(=S)N2Cc2ccncc2)cc1` (stereo unspecified) gave Beta apoptosis inactive, GRIN3A LBD mod inactive, CSC inhib inactive, Mdm2 MdmX PPI inactive, Gli-Sufu antag inactive and MPTP block inactive.
`Cc1cccc(NC(=O)c2ccccc2NC(=O)c2ccco2)c1` gave Beta apoptosis inactive, GRIN3A LBD mod inactive, CSC inhib inactive, Mdm2 MdmX PPI inactive, Gli-Sufu antag inactive and MPTP block inactive.

Screens (PubChem)
